Source: PubChem BioAssay AID1780 (National Center for Advancing Translational Sciences (NCATS), 2009)
Active and inactive are the calls of the source. Calls follow the shape of the dose curve; as a rule, active = well fitted curve in the direction sought with a large enough effect; inactive = no such curve, though single readings can be large or run the other way.

target: Pyruvate kinase PKM (Homo sapiens) (UniProt P14618); assay: Confirmation Concentration-Response Assay for Activators of Human Muscle isoform 1 Pyruvate Kinase; details: purified hPK-M1, Kinase-Glo ATP luminescence, 1 h; series mostly up to 57.5 µM; activity change, positive = activation: at the top concentration
Sequence (P14618 whole entry, looked up, canonical isoform): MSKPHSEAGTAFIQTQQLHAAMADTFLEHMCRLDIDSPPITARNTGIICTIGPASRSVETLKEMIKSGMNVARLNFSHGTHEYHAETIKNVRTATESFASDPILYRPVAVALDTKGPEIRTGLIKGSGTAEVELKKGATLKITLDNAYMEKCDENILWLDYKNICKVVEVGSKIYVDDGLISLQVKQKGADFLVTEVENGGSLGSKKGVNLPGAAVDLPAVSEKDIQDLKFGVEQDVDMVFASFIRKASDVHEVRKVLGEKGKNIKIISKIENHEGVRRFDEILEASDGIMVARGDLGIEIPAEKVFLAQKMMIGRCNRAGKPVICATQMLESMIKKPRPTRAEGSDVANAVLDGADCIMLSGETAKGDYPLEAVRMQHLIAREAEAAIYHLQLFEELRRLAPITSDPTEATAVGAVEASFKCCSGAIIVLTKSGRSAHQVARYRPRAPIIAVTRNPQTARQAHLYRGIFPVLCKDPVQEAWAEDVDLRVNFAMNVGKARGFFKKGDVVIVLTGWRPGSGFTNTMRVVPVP
Excerpt: Confirmatory assay NIH Chemical Genomics Center [NCGC] Matthew G. Vander Heiden, M.D., Ph.D. [Harvard Medical School, 77 Avenue Louis Pasteur, Boston, MA 02115] NCGC Assay Overview: Human pyruvate kinase […] (hPK-M1) enzyme was supplied as a highly purified (>95% pure) preparation from Harvard Medical School and assayed for its ability to generate ATP from ADP using phosphoenolpyruvate (PEP) as a substrate. ATP generation was detected in a coupled reaction by luciferase-mediated luminescence, an ATP-dependent process. Pyruvate kinase substrates, PEP and ADP, were present in the assay at Km and approximately 10-fold below Km respectively. The enzyme was assayed at an intermediate level of activity to screen for both inhibitors and activators.
NCGC Assay Protocol Summary for M1-isoform: Three uL of substrate mix (at r.t.) in assay buffer (50 mM Imidazole pH7.2, 50 mM KCl, 7 mM MgCl2, 0.01% Tween 20, 0.05% BSA) was dispensed into white solid bottom 1,536 well microtiter plates so that the final concentrations of substrates in the assay were 0.1 mM ADP and 0.5 mM PEP. 23 nL of compound were delivered by a pin tool and 1 uL of enzyme mix (final concentration of 1 nM) in assay buffer (4 degree Celsius) was added. Plates were incubated at room temperature for 1 hour. Two uL of detection mix (Kinase-Glo, Promega; at 4 degree Celsius protected from light) was added and luminescence read by a ViewLux (Perkin Elmer) at 1 second exposure/plate. Data were normalized to the uninhibited (row 31). Additionally, a no enzyme and 5-fold enzyme control was dispensed in row 32, split equally between the two conditions.

outcome, inactive:
Cn1c2cc(C#N)sc2c2cnn(Cc3ccccc3F)c(=O)c21
O=S(=O)(NC1CCC(NS(=O)(=O)c2c(F)cccc2F)CC1)c1ccc2c(c1)OCCO2 (stereo not given)
Cc1cc2[nH]c3c(=O)n(Cc4ccccc4F)ncc3c2s1
Cc1cc2c(s1)c1cnn(Cc3ccccc3F)c(=O)c1n2C
COc1ccc(S(=O)(=O)N2CCN(S(=O)(=O)c3c(F)cccc3F)CC2)cc1
O=S(=O)(c1ccc2ccccc2c1)N1CCN(S(=O)(=O)c2c(F)cccc2F)CC1

Activity change, positive = activation, inactive:
C[C@@H]1CN(S(=O)(=O)c2ccc3c(c2)OCCO3)CCN1S(=O)(=O)c1c(F)cccc1F 12%
COc1ccc(Cn2ncc3c4sc(C)cc4n(C)c3c2=O)cc1 -0.115%
Cc1cc2c(s1)c1cnn(Cc3cccc(Cl)c3)c(=O)c1n2C 13.6%
CC(=O)c1cc2c(s1)c1cnn(Cc3ccccc3F)c(=O)c1n2C -3.5%
Cc1ccc(Cn2ncc3c4sc(C)cc4n(C)c3c2=O)cc1 -1.9%
O=S(=O)(NC1CCN(S(=O)(=O)c2c(F)cccc2F)CC1)c1ccc2c(c1)OCCO2 7.34%
O=S(=O)(c1ccc2c(c1)OCCO2)N1CCN(S(=O)(=O)c2c(F)ccc(O)c2F)CC1 -0.69%
O=S(=O)(c1cccc(C(F)(F)F)c1)N1CCN(S(=O)(=O)c2ccc3c(c2)OCCO3)CC1 -1.31%
Cn1c2cc(CO)sc2c2cnn(Cc3ccccc3F)c(=O)c21 -7.43%
Cc1nc2ccc(S(=O)(=O)N3CCN(S(=O)(=O)c4c(F)cccc4F)CC3)cc2s1 6.67%
Cc1cc2c(s1)c1cnn(Cc3ccccc3)c(=O)c1n2C 7.2%
O=S(=O)(NCCCNS(=O)(=O)c1c(F)cccc1F)c1ccc2c(c1)OCCO2 2.27%
Cc1cc2c(s1)c1cnn(Cc3c(F)c(F)cc(F)c3F)c(=O)c1n2C 21%
O=S(=O)(c1ccc2c(c1)OCCO2)N1CCN(S(=O)(=O)c2ccccn2)CC1 13.3%
O=C1CN(S(=O)(=O)c2ccc3c(c2)OCCO3)CCN1S(=O)(=O)c1c(F)cccc1F 6.84%
Cn1ccc2cc(S(=O)(=O)N3CCN(S(=O)(=O)c4c(F)cccc4F)CC3)ccc21 10.4%
O=C(c1c(F)cccc1F)N1CCN(S(=O)(=O)c2ccc3c(c2)OCCO3)CC1 11.3%
O=S(=O)(NCCNS(=O)(=O)c1c(F)cccc1F)c1ccc2c(c1)OCCO2 -6.07%
Cc1cc2c(s1)c1cnn(Cc3cccc(F)c3)c(=O)c1n2C 1.98%
Cn1c2cc(S(C)=O)sc2c2cnn(Cc3ccccc3F)c(=O)c21 (stereo not given) -0.143%
O=S(=O)(c1ccc2c(c1)OCCO2)N1CCN(S(=O)(=O)c2ccc(F)cc2F)CC1 10.3%
Cc1cc2c(s1)c1cnn(Cc3ccc(C(F)(F)F)cc3F)c(=O)c1n2C 8.07%
O=S(=O)(c1c(F)cccc1F)C1CCN(S(=O)(=O)c2ccc3c(c2)OCCO3)CC1 10%
COc1ccc(Cn2ncc3c4sc(C)cc4n(C)c3c2=O)cc1F -3.8%
COc1cccc(S(=O)(=O)N2CCN(S(=O)(=O)c3ccc4c(c3)OCCO4)CC2)c1 6.37%
Cn1c2ccsc2c2ncn(Cc3ccccc3F)c(=O)c21 -6.76%
Cc1cc2c(s1)c1cnn(Cc3ccccc3F)c(=O)c1n2C(C)C 2.21%
Cc1cc2c(s1)c1cnn(Cc3ccc(F)c(F)c3F)c(=O)c1n2C -1.55%
CC(=O)Nc1cc2c(s1)c1cnn(Cc3ccccc3F)c(=O)c1n2C 0.505%
O=C1CN(S(=O)(=O)c2c(F)cccc2F)CCN1S(=O)(=O)c1ccc2c(c1)OCCO2 5.79%
O=S(=O)(NCC1CN(S(=O)(=O)c2c(F)cccc2F)C1)c1ccc2c(c1)OCCO2 -4.42%
Cc1cc2c(s1)c1cnn(Cc3ccccc3Cl)c(=O)c1n2C 0.414%
CC(O)c1cc2c(s1)c1cnn(Cc3ccccc3F)c(=O)c1n2C (stereo not given) 9.37%
Cc1cc2c(s1)c1cnn(Cc3ccc(F)cc3)c(=O)c1n2C -0.493%
